Bioassay records: PubChem BioAssay, National Center for Advancing Translational Sciences (NCATS)
HT1080 IDH1KD tx = toxicity to HT-1080 IDH1 knockdown cells (counter line); 360,000 tested, 2% active; AID 686971; HT-1080 IDH1 knockdown viability, ATP luminescence, 48 h; Potency, µM (doses to about 46.1 µM), inactives show at the highest dose activity, negative = toxicity, usual class: cytotoxic;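 further: 0% = DMSO wells and -100% = cell-free medium wells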
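Luminescent ATP read-out (CellTiter-Glo, 10 min at room temperature) after 48 h compound exposure at 37 °C gave viability of IDH1-knockdown HT-1080 cells. Activity was normalised to DMSO and cell-free wells, then fitted as concentration-response curves.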
TGFb SMAD3 inh = TGF-b pathway inhibition; HepG2 CAGA-GFP TGF-b/SMAD3 reporter, GFP fluorescence, 18 h; TGF-beta stimulated, 500 pg/mL final; Potency, µM (titrated, usually from 46.1 µM), for the others: at the highest dose activity, negative = inhibition, actives largely listed as inhibitors; 410,000 tested, 1.2% active; AID 588855; further: on the % scale 0 is the no-effect control and ±100 the full control effect; nearly all actives have a fitted effect of over 65% in size
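Per well, imaged GFP fluorescence of HEPG2 CAGA-GFP cells gives the signal; cells get compound, then TGF-beta (500 pg/mL final), 18 h at 37 degrees C; %Activity versus -TGF-beta and +DMSO controls.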
TDP1 cell noCPT = qHTS for Inhibitors of human tyrosyl-DNA phosphodiesterase 1 (TDP1): qHTS in cells in absence of CPT. AID 686978, 2013. 420,000 tested, 15% active. DT40 Tdp1-/- hTDP1 cells, no CPT, ATP luminescence, 48 h. Potency, µM (top dose mostly 46.2 µM), for the others: at the top dose activity change, negative = growth inhibition, usual class: inhibitors; further: on the % scale 0 is the no-effect control and ±100 the full control effect; nearly all actives have a fitted effect of over 55% in size
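Camptothecin absent (DMSO only). Human TDP1-complemented DT40 knockout cells, 400 cells/well, 37 °C for minimum 48 hr; ATP measured via CellTiter-Glo, 30 min dark incubation, luminescence.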
DT40 TDP1 CPT = growth inhibition of DT40 Tdp1-/-;hTDP1 cells with camptothecin (screen for TDP1 inhibitors). 420,000 tested, 12% active. chicken DT40 Tdp1-/-;hTDP1 cells + 20 nM CPT, ATP luminescence, 48 h. Potency, µM (doses to about 46.2 µM), for inactives: at the top dose activity change, negative = growth inhibition, hits mostly inhibitors; further: on the % scale 0 is the no-effect control and ±100 the full control effect; nearly all actives have a fitted effect of over 55% in size
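Cell growth measured by CellTiter-Glo luminescence after a minimum 48 h, 37 C compound exposure with 20 nM CPT in Tdp1-knockout DT40 cells stably expressing hTDP1, seeded 400/well; qHTS titration format.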
HT1080NT lethal = kills 2HG-producing HT-1080-NT fibrosarcoma cells. 360,000 tested, 1.6% active. AID 686970. Potency, µM (series often up to 46.1 µM), inactives show top-dose activity, negative = less viability, actives largely listed as cytotoxic. HT-1080-NT fibrosarcoma viability, CellTiter-Glo ATP luminescence, 48 h;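 further: NT is the 2HG producing partner of a matched IDH1 knockdown line; 0% = DMSO-treated cells and -100% = media-only wells without cells; nearly all actives have a fitted effect of over 55% in size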
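Read-out is CellTiter-Glo luminescence after 10 minutes at room temperature, following 48 hours' compound treatment of HT-1080-NT cells (750 cells/well, RPMI, 5% FBS, 37 degrees C).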
HepG2 viability = HepG2 cytotoxicity, counter-screen for TGF-b inhibitors | HepG2 CAGA-GFP viability, ATP luminescence, 18 h | Potency, µM (highest dose often 46.1 µM), without a hit: top-dose activity change, negative = cytotoxicity, hits mostly cytotoxic | 410,000 tested, 0.76% active | AID 588856
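CellTiter-Glo luminescence gave cytotoxicity after 18 hours at 37 degrees C. The cells were HepG2 CAGA-GFP in 1% FBS DMEM, stimulated with 500 pg/mL TGF-beta after compound addition. %Activity was normalised to no-cell wells (complete cell-killing) and DMSO (no toxicity), and curves were fitted and classified.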
An asterisk follows results filed as active; ? = inconclusive; nt = not tested or not shown. Only some compounds are listed: those with a hit (about 17% of all), similar ones and a draw of the others. The call rests on the fitted dose curve; in most records, active means well fitted curve in the direction sought with a large enough effect; inconclusive means small, poorly fitted or top-dose-only effect, or another doubt; inactive means no such curve, though single readings can be large; an effect the other way counts as inactive or inconclusive. Potency means the concentration at half of the fitted maximal effect.

SMILES	HT1080 IDH1KD tx	TGFb SMAD3 inh	TDP1 cell noCPT	DT40 TDP1 CPT	HT1080NT lethal	HepG2 viability
O=C(c1ccc(Cl)c(S(=O)(=O)NCc2ccco2)c1)N1CCN(c2ccccc2F)CC1	?	-7.9%	?	?	?	-22.1%
CC(=O)Oc1cc2c(cc1Cl)C(c1cccs1)CC1(CC(C)(C)NC(=S)N1)O2 (stereo not drawn)	-15.9%	-4.6%	16.4µM*	8.2µM*	-15.9%	3.2%
O=C(C=Cc1ccccn1)c1ccccc1O	-14.7%	?	3.66µM*	2.91µM*	0.0%	-42.3%
Cn1c(=O)c([N+](=O)[O-])c(NCCc2ccccc2)c2ccccc21	-19.9%	-1.1%	16.4µM*	?	-3.1%	-15.1%
COc1ccc(OC)c(C(=O)/C=C/c2ccccc2C(F)(F)F)c1	?	?	20.6µM*	25.9µM*	?	-99.6%
CCOC(=O)C1(Cc2ccccc2)NC(c2ccccc2F)C2C(=O)N(CC)C(=O)C21 (stereo not drawn)	-5.7%	6.1%	7.31µM*	23.1µM*	-6.7%	-14.0%
O=C(O)c1cccc(Nc2nc3ccccc3nc2NS(=O)(=O)c2ccc(F)cc2)c1	-0.6%	11.7%	6.0%	1.3%	-2.1%	11.2%
COc1cc(C(=O)N2CCN(c3ccc([N+](=O)[O-])cc3)CC2)ccc1OCc1c(C)noc1C	-8.4%	-14.8%	16.4µM*	?	-1.7%	-2.1%
Cc1ccc(S(=O)(=O)c2ccc(C)cc2)cc1	1.2%	0.6%	-12.2%	0.6%	5.9%	-16.1%
C=C(C)Cn1c2ccc(NC(=O)CCc3cccc(Cl)c3)cc2c(=O)n1C	?	-14.7%	14.6µM*	18.4µM*	?	-17.7%
CC1(C(=O)NS(=O)(=O)C2CC2)CCCN(C(=O)c2ccccc2C(F)(F)F)C1 (stereo not drawn)	9.8%	18.9%	5.8µM*	6.51µM*	0.8%	6.6%
NS(=O)(=O)c1ccc(CCNc2ccn3nc(-c4ccc(OCCN5CCOCC5)cc4)cc3n2)cc1	-14.9%	2.9%	14.6µM*	18.4µM*	?	-22.8%
CC(C)[n+]1ccn(C2=C([O-])c3ccccc3C(=O)/C2=N\S(=O)(=O)c2ccccc2)c1	23.1µM*	20µM*	18.4µM*	?	23.1µM*	-128.3%
O=C(COc1ccc2c3c(c(=O)oc2c1)CCC3)Nc1ccc(CN2CCOCC2)cc1	18.2%	2.2%	-29.5%	?	16.9%	2.0%
COc1cccc(CNC(=O)CCn2c(=O)c3cccn3c3ccc(F)cc32)c1OC	nt	-1.1%	23.1µM*	?	nt	-16.5%
COc1cccc(-c2cnc(C(O)c3cc(C)c(OC)c(C)c3)[nH]2)c1 (stereo not drawn)	-5.6%	12.7%	?	-16.0%	-3.5%	-13.2%
CCCN(CCC)CC(O)CN1C(=O)N(CN2C(=O)N(CC(O)CN(CCC)CCC)C(=O)C2(C)C)C(C)(C)C1=O (stereo not drawn)	-4.8%	13.7%	7.9%	4.5%	-28.7%	-3.3%
CCCC(c1c(C)n(C)n(-c2ccccc2)c1=O)c1c(C)n(C)n(-c2ccccc2)c1=O	?	-6.0%	-100.6%	-100.4%	1.7%	11.2µM*
OC(c1ccc(F)cc1)c1nc(-c2cc3ccccc3o2)cs1 (stereo not drawn)	?	-28.2%	?	?	?	-28.7%
Cc1ccc(OCc2ccc(C(=O)NN)o2)c([N+](=O)[O-])c1	1.8%	?	-1.3%	-3.4%	-13.7%	-77.6%
CS(=O)(=O)OCCCNCCCOS(C)(=O)=O	nt	nt	-20.9%	1.8%	nt	nt
CCCc1cc(=O)oc2cc(OCC(=O)N3CCN(C(=O)C4COc5ccccc5O4)CC3)ccc12 (stereo not drawn)	-2.9%	2.9%	5.8µM*	?	-20.3%	2.5%
